The source of these data is PubChem BioAssay (EPA / NIEHS).

Records with an inconclusive call do not appear. Activity calls are given as the source filed them. The calls were made as follows, unless noted: active = hit-call score of the fitted dose curve at least 0.9, where 1 is the maximum; inactive = score below 0.9.

Assay [1] has as its target Estrogen-related receptor gamma (Homo sapiens) (UniProt P62508). In words: ATG_ERRg_TRANS: Attagene TRANS-FACTORIAL HepG2 Assay for human Estrogen-Related Receptor gamma (ERRg) (AID 2282977; active = hit-call score of the fitted dose curve at least 0.9, where 1 is the maximum;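 also: hits increase reporter signal over DMSO so potencies reflect activators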). The following applies: HepG2 Attagene TRANS reporter, ERRg transactivation. Put shortly:
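HepG2 cells transiently transfected with multiplexed GAL4-UAS reporter units and chimeric NR-Gal4 constructs were exposed to test chemicals for 24 h. Reporter mRNA was measured by RT-PCR, 6-FAM primer extension, HpaI digestion and capillary electrophoresis; gain-of-signal versus DMSO.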

Assay [2] deals with Glucocorticoid receptor (Homo sapiens) (UniProt P04150). The assay can be described thus: ATG_GR_TRANS: Attagene TRANS-FACTORIAL HepG2 Assay for human Glucocorticoid Receptor (GR) (AID 2282978; active = hit-call score of the fitted dose curve at least 0.9, where 1 is the maximum;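 also: activators score as hits since higher reporter transcript over DMSO is fitted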). The following applies: HepG2 Attagene TRANS GR reporter, mRNA transcription. In outline:
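Measurement of GAL4-UAS-driven reporter mRNA in human HepG2 liver cells 24 h post-dosing, using RT-PCR with fluorescent labelling and capillary electrophoresis; the transfected constructs report exogenous NR-GAL4 chimera activity, fitted upward against DMSO.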

Assay [3] concerns the target Oxysterols receptor LXR-beta (Homo sapiens) (UniProt P55055). In words: ATG_LXRb_TRANS: Attagene TRANS-FACTORIAL HepG2 Assay for human Liver X Receptor beta (LXRb) (AID 2282981; active = hit-call score of the fitted dose curve at least 0.9, where 1 is the maximum). The following applies: HepG2 Attagene TRANS GAL4-LXRb reporter, mRNA. In outline:
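Gain-of-signal mRNA reporter endpoint, DMSO as negative control. Transiently transfected HepG2 cells carrying the NR-Gal4 chimera and GAL4-UAS reporter units were treated 24 h; transcripts quantified by RT-PCR and capillary electrophoresis fluorescence.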

In assay [4] the target is Hepatocyte nuclear factor 4-alpha (Homo sapiens) (UniProt P41235). The assay can be described thus: ATG_HNF4a_TRANS: Attagene TRANS-FACTORIAL HepG2 Assay for human Hepatocyte Nuclear Factor 4 alpha (HNF4a) (AID 2282982; active = hit-call score of the fitted dose curve at least 0.9, where 1 is the maximum). Conditions: HepG2 HNF4a transactivation reporter, mRNA readout. In outline:
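Gain-of-signal mRNA induction, relative to DMSO vehicle, was read after 24 h compound treatment of HepG2 cells bearing transfected GAL4-UAS reporters. Detection used RT-PCR, 6-FAM primer extension and capillary electrophoresis.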

Assay [5] is described as follows: ATG_M_06_TRANS: Attagene TRANS-FACTORIAL HepG2 Assay for M06 Transcription Factor (Internal Marker) (AID 2282983; active = hit-call score of the fitted dose curve at least 0.9, where 1 is the maximum). The following applies: HepG2 Attagene TRANS M06 internal marker reporter. Put shortly: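 Transfect HepG2 with MRTUs → dose compounds 24 h → isolate RNA, oligo(dT) RT → PCR with reporter primers → 6-FAM primer extension → HpaI digest → CE fragment analysis. Positive direction vs DMSO.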

Assay [6] can be described thus: ATG_M_32_TRANS: Attagene TRANS-FACTORIAL HepG2 Assay for M32 Transcription Factor (Internal Marker) (AID 2282984; active = hit-call score of the fitted dose curve at least 0.9, where 1 is the maximum;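 also: transcript level of a background control reporter unit measured by RT-PCR and capillary electrophoresis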). Conditions: HepG2 Attagene TRANS M32 internal marker reporter. In outline:
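Capillary electrophoresis of 6-FAM-labelled reporter fragments gives the signal; data fitted for gain over DMSO negative control. Source: HepG2 cells bearing transient multiple reporter transcription units, 24 h exposure.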

The target in assay [7] is Nuclear receptor subfamily 4 group A member 2 (Homo sapiens) (UniProt P43354). The assay can be described thus: ATG_NURR1_TRANS: Attagene TRANS-FACTORIAL HepG2 Assay for human Nuclear Receptor Related Protein 1 (NURR1) (AID 2282985; active = hit-call score of the fitted dose curve at least 0.9, where 1 is the maximum). Conditions: HepG2 Attagene TRANS reporter, mRNA readout. In outline:
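HepG2 / transient MRTU transfection / 24 h compound exposure / RT-PCR + CE fluorescence of reporter mRNA / gain-of-signal vs DMSO.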

For assay [8], the target named is Transcriptional activator Myb (Homo sapiens) (UniProt P10242). In words: ATG_Myb_CIS: Attagene CIS-FACTORIAL HepG2 Assay for human Myeloblastosis (Myb) Proto-Oncogene Transcription Factor (AID 2282986). The following applies: HepG2 Attagene CIS-FACTORIAL Myb reporter transcription; actives raise or lower the signal. Put shortly:
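Fluorescence signals from capillary electrophoresis of RT-PCR-amplified reporter cDNA give the read-out. Cells: HepG2 transfected with multiple cis-regulated reporter units. Exposure lasts 24 hours; DMSO defines baseline for gain or loss of signal.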

For assay [9], the target named is Nuclear respiratory factor 1 (Homo sapiens) (UniProt Q16656). The assay can be described thus: ATG_NRF1_CIS: Attagene CIS-FACTORIAL HepG2 Assay for human Nuclear Respiratory Factor 1 (NRF1) Orphan Gene (AID 2282987). The following applies: HepG2 NRF1 cis-element reporter, Attagene multiplex; actives raise or lower the signal. In outline: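 Transcriptional reporter readout, one component of a 52-endpoint multiplexed HepG2 panel. Exposure 24 h; mRNA detected via RT-PCR and fluorescent capillary electrophoresis; fitting in both directions against DMSO.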

The nature of assay [10]: ATG_NFI_CIS: Attagene CIS-FACTORIAL HepG2 Assay for human Nuclear Factor I (NFI) (AID 2282989). The following applies: HepG2 cis-regulatory reporter, NFI response element transcription; actives raise or lower the signal. In outline: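 Read-out: reporter mRNA via RT-PCR plus capillary electrophoresis with fluorescence detection. Transiently transfected HepG2 (endogenous TF activity on cis promoters), 24 h compound exposure; gain or loss of signal fitted against DMSO.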

In assay [11] the target is Myc proto-oncogene protein (Homo sapiens) (UniProt P01106). The assay can be described thus: ATG_Myc_CIS: Attagene CIS-FACTORIAL HepG2 Assay for human Myelocytomatosis (Myc) Proto-Oncogene Transcription Factor (AID 2282990). Conditions: HepG2, Attagene cis-reporter transcription factor activity; actives raise or lower the signal. In outline:
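Read-out: fluorescent reporter mRNA fragments resolved by capillary electrophoresis after RT-PCR. Human HepG2 liver cells carried transfected cis-element reporter units and were dosed for 24 h. Gain or loss of signal fitted relative to DMSO baseline.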

Assay [12] can be described thus: ATG_NF_kB_CIS: Attagene CIS-FACTORIAL HepG2 Assay for human Nuclear Factor Kappa B (NF-kB) (AID 2282991). The following applies: HepG2 Attagene cis-factorial NF-kB reporter mRNA; actives raise or lower the signal. In outline:
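HepG2, transient multi-reporter transfection, cis promoter elements (endogenous TFs). 24 h exposure. Total RNA → RT → PCR → 6-FAM label → HpaI → CE. Gain/loss vs DMSO.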

The nature of assay [13]: ATG_NRF2_ARE_CIS: Attagene CIS-FACTORIAL HepG2 Assay for human Nuclear Factor Erythroid 2 Related Factor 2 (NFR2) response to Antioxidant Response Elements (ARE) (AID 2282992).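 As to AC50: reporter mRNA level measured by RT-PCR and capillary electrophoresis fluorescence.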 Conditions: HepG2 Attagene ARE/NRF2 reporter, transcription factor activity; actives raise or lower the signal. In outline: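 Multiplexed reporter mRNA profiling in HepG2 after a 24 h chemical exposure. Curves fitted in both directions relative to DMSO negative control.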

A short description of assay [14]: ATG_Oct_MLP_CIS: Attagene CIS-FACTORIAL HepG2 Assay for human Octamer-Binding Transcription Factor (Oct) (AID 2282993). Conditions: HepG2 Attagene cis-factorial Oct reporter, mRNA; actives raise or lower the signal. Put shortly: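 Read-out: reporter mRNA via RT-PCR plus capillary electrophoresis of 6-FAM-labelled fragments. Transiently transfected HepG2, 24 h exposure, endogenous TF activity on cis elements. Gain or loss of signal fitted relative to DMSO.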

Assay [15] concerns the target Cellular tumor antigen p53 (Homo sapiens) (UniProt P04637). In words: ATG_p53_CIS: Attagene CIS-FACTORIAL HepG2 Assay for human p53 Transcription Factor (AID 2282994). Conditions: HepG2 p53 cis-element reporter, Attagene mRNA; actives raise or lower the signal. In outline: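 Multiplexed reporter mRNA assay in human HepG2 liver cells; cis-regulated units report endogenous factor activity. Values come from bidirectional curve fitting against DMSO negative control after 24 h treatment.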

The target of assay [16] is Oxysterols receptor LXR-alpha (Homo sapiens) (UniProt Q13133). The assay can be described thus: ATG_LXRa_TRANS: Attagene TRANS-FACTORIAL HepG2 Assay for human Liver X Receptor alpha (LXRa) (AID 2282980; active = hit-call score of the fitted dose curve at least 0.9, where 1 is the maximum). Conditions: HepG2 Attagene TRANS reporter, LXRa transactivation. In outline:
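Transfect HepG2 with GAL4-UAS multiplex reporter constructs (TRANS format, chimeric receptor-GAL4); treat 24 h; extract RNA, reverse-transcribe, PCR-amplify, FAM-label, HpaI-digest; resolve fragments by capillary electrophoresis. Upward response vs DMSO.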

The target of assay [17] is Bile acid receptor (Homo sapiens) (UniProt Q96RI1). The assay can be described thus: ATG_FXR_TRANS: Attagene TRANS-FACTORIAL HepG2 Assay for Farnesoid X Receptor (FXR) (AID 2282979; active = hit-call score of the fitted dose curve at least 0.9, where 1 is the maximum;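 also: hits raise reporter mRNA above DMSO so AC50 marks FXR activation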). The following applies: HepG2 Attagene TRANS FXR-GAL4 reporter transcription. Put shortly: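 Transient transfection of HepG2 with multiplexed GAL4-UAS reporter units; exogenous FXR-GAL4 chimera. Dose 24 h → TriZol RNA → oligo(dT) RT → PCR, 6-FAM primer extension, HpaI cut → CE. Gain vs DMSO.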

Transcriptional activator Myb (Homo sapiens), sequence (P10242 whole entry, looked up): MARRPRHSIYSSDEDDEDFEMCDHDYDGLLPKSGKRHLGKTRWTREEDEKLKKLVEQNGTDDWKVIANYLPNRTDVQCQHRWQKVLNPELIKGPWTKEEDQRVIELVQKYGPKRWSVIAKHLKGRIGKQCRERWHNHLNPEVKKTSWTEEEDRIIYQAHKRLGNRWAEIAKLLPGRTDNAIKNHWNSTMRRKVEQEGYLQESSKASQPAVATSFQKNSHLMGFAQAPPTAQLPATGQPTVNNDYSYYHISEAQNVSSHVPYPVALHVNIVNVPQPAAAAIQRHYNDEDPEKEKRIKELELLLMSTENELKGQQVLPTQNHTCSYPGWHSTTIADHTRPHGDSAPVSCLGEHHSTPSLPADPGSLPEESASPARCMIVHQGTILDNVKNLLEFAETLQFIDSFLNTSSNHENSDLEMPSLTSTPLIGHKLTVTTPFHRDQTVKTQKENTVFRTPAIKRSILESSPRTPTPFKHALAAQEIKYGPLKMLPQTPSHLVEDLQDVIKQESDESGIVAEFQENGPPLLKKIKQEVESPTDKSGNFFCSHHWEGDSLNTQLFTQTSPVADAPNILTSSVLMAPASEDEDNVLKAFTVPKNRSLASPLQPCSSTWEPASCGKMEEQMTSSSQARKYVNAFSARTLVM
Estrogen-related receptor gamma (Homo sapiens), sequence (P62508 whole entry, looked up, the tested form may be a part): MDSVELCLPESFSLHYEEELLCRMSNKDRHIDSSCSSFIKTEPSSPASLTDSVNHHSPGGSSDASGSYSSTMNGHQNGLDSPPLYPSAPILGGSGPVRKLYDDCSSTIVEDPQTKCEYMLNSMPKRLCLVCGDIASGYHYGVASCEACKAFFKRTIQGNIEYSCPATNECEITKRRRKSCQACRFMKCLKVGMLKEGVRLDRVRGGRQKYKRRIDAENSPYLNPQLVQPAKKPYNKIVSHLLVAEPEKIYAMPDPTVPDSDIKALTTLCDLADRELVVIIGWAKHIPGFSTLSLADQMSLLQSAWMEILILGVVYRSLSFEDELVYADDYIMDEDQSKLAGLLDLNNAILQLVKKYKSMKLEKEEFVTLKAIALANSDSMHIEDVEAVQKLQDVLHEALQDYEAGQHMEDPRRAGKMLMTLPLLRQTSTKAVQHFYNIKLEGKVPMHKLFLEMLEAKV
Myc proto-oncogene protein (Homo sapiens), sequence (P01106 whole entry, looked up, the tested form may be a part): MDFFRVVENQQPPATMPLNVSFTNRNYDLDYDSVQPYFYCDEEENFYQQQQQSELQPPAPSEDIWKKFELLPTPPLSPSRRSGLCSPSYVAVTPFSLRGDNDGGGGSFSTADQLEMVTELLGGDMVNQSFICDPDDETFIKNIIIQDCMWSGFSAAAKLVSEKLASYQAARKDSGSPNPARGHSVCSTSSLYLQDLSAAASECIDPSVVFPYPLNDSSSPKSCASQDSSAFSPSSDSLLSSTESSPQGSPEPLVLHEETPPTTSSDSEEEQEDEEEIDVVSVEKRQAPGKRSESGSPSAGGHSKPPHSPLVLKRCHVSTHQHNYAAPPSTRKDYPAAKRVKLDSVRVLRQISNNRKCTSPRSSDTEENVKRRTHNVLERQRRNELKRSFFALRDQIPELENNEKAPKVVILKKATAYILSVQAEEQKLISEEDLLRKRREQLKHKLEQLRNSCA
Cellular tumor antigen p53 (Homo sapiens), sequence (P04637 whole entry, looked up): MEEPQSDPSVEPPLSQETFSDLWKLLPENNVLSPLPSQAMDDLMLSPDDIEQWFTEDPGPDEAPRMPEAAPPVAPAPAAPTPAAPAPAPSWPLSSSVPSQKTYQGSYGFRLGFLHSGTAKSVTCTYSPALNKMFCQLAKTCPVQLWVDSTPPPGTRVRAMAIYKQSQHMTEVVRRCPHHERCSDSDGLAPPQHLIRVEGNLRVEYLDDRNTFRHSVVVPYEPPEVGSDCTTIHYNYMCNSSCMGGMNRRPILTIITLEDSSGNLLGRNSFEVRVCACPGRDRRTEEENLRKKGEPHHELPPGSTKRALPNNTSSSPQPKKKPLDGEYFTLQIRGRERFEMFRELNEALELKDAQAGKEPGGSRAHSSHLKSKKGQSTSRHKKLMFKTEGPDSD
Oxysterols receptor LXR-beta (Homo sapiens), sequence (P55055 whole entry, looked up, the tested form may be a part): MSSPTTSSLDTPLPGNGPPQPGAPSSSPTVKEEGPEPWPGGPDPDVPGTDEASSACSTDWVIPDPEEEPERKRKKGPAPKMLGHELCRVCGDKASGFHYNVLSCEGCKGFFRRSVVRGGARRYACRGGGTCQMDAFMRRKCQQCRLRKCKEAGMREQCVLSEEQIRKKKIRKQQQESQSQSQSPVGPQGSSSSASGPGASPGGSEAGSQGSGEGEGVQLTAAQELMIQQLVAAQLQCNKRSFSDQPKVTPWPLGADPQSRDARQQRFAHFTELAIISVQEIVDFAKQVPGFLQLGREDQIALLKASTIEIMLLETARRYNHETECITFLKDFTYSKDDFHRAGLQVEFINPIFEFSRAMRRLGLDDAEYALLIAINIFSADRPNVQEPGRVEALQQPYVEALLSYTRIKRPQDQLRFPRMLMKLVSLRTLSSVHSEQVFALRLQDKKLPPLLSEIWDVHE
Glucocorticoid receptor (Homo sapiens), sequence (P04150 whole entry, looked up, the tested form may be a part): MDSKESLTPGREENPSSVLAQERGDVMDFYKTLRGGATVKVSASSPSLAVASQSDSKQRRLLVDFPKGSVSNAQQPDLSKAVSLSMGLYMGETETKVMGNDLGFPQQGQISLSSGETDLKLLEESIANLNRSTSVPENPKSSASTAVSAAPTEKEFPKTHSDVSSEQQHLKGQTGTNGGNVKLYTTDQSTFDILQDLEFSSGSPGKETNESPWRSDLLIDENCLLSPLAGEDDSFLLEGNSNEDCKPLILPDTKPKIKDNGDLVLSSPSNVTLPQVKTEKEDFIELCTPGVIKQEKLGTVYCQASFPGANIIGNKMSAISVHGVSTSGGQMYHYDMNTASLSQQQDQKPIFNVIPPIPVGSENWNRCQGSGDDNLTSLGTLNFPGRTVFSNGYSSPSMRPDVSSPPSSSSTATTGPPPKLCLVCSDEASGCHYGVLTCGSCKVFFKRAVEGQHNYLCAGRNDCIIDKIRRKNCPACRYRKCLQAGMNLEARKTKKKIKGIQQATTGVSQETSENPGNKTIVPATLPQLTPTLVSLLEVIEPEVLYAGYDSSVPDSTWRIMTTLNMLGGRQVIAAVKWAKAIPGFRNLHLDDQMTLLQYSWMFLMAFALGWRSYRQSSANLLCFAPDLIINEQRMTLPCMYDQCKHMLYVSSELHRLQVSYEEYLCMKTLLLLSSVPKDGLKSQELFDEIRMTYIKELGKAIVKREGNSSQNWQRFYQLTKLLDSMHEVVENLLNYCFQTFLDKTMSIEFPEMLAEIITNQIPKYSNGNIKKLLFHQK
Nuclear receptor subfamily 4 group A member 2 (Homo sapiens), sequence (P43354 whole entry, looked up): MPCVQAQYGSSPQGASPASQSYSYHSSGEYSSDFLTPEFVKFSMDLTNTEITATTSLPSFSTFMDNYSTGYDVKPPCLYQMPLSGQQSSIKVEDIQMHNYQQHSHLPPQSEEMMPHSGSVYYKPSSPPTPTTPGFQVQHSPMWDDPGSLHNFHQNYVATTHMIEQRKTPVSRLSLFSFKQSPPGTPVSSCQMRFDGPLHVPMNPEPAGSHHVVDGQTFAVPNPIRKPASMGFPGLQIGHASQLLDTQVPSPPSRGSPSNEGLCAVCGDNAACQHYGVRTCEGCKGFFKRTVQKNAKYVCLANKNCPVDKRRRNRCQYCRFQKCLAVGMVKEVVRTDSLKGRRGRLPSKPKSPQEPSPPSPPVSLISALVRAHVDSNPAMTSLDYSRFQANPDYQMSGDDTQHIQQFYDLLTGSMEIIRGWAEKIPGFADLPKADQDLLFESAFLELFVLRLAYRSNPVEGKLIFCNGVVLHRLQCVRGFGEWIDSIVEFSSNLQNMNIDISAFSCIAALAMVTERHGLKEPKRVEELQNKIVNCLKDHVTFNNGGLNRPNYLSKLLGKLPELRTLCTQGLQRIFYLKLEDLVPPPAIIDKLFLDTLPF
Hepatocyte nuclear factor 4-alpha (Homo sapiens), sequence (P41235 whole entry, looked up, the tested form may be a part): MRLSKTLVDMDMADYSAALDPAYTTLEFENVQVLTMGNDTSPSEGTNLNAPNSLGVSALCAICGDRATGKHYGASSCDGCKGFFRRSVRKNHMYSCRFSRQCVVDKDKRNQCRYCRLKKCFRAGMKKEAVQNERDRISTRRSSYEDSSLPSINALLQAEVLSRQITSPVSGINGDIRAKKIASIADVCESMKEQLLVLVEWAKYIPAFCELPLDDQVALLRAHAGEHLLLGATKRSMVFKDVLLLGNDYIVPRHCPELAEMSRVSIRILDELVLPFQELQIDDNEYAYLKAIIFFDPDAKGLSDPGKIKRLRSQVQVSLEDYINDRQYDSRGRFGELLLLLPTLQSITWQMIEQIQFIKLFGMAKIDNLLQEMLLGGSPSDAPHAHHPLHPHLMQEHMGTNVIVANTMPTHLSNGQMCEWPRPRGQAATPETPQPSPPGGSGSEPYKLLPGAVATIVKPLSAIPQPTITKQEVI
Nuclear respiratory factor 1 (Homo sapiens), sequence (Q16656 whole entry, looked up): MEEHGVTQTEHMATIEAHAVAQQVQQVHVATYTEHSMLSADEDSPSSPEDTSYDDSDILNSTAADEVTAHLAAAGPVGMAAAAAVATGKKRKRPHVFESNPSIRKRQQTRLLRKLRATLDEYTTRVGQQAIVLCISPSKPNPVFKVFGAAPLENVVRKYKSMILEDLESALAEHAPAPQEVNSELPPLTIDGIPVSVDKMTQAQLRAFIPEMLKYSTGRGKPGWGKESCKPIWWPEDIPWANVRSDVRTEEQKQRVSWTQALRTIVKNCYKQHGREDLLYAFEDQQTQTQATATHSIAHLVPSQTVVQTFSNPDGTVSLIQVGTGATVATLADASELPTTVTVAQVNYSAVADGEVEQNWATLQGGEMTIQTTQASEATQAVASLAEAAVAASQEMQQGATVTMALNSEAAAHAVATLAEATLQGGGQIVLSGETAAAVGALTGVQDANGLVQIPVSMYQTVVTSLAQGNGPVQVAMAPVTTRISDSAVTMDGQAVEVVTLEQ

In the case of `Brc1cc(Br)cc(Br)c1`, the compound was classed as inactive in [1], in assay [2], in assay [3], in assay [4], in [5] and in assay [6]. Moreover, the result in assay [7], in assay [8], in [9], in assay [10], in assay [11] and in assay [12] was inactive. Besides, the outcome in assay [13] and in assay [14] was inactive.
For the compound `CCOc1ccc(NC(C)=O)cc1`, the call in [1], in [2], in assay [4], in [6], in assay [8] and in assay [9] was inactive. The result in assay [10], in assay [11], in assay [13], in [14] and in assay [15] was inactive.
The AC50 is the midpoint of the concentration-response curve, whichever way the signal moves. On to `Nc1ccc(O)c(N)c1`, for which the result in assay [1], in [3], in [6], in assay [7], in assay [8] and in assay [9] was inactive. In addition, the result in [10], in assay [11], in assay [14] and in [15] was inactive. For the same compound, in assay [13], the AC50 is 43.9 µM (active).
Regarding `CC(C)OB(OC(C)C)OC(C)C`, the compound was called inactive in assay [1], in assay [2], in assay [3], in assay [4], in [6] and in assay [7]. Further, the outcome in assay [8], in assay [9], in [10], in assay [11], in assay [12] and in assay [13] was inactive. Also, the compound was called inactive in assay [14].
In the case of `O=C1CCCCCCCCCCCC(=O)OCCO1`, the call in [1], in assay [2], in [3], in [4], in assay [6] and in assay [7] was inactive. In addition, the outcome in [8], in assay [9], in assay [10], in assay [11], in assay [13] and in assay [14] was inactive.
For the compound `ClCCOCCOCCCl`, the compound was called inactive in assay [1], in assay [3], in assay [4], in [5], in assay [7] and in [8]. Moreover, the result in [9], in assay [11], in assay [14] and in assay [15] was inactive. Besides, the AC50 in assay [13] is 54.7 µM (active).
In the case of `O=C(O)c1ccccc1O`, the result in [1], in assay [16], in [3], in assay [6], in [8] and in assay [9] was inactive. The result in [10], in [11], in [13] and in assay [14] was inactive.
As for `O=C(O)CS`, the call in assay [1], in assay [2], in assay [4], in assay [5], in assay [7] and in assay [8] was inactive. Also, the result in assay [9], in [10], in assay [11], in assay [12], in assay [13] and in assay [14] was inactive.
Consider `CCCCCCCCOS(=O)(=O)O`, for which the compound was classed as inactive in assay [1], in [2], in [5], in assay [6], in assay [8] and in assay [9]. Besides, the result in assay [10], in assay [11], in assay [12], in assay [13] and in assay [14] was inactive.
On to `CCCCC(CC)COCCO` (stereo not drawn), for which the outcome in assay [1], in assay [2], in [16], in [5], in [6] and in assay [8] was inactive. Further, the call in [9], in [10], in assay [11], in assay [12], in [13] and in [14] was inactive. Further, in assay [15], the outcome was inactive.
Consider `CCCCCCCCCO`, for which the outcome in [1], in [2], in assay [17], in assay [16], in [3] and in assay [6] was inactive. In addition, the compound was called inactive in assay [8], in assay [11], in [14] and in [15].
